Holding throughout (test): PBM; 200 nM protein, PBS
Details in all cases: dsDNA, one strand shown

Experiment [1] concerns the target HOXB9 (Homo sapiens, UniProt P17482 171-250, T197M).
Experiment [2] has as its target HOXC9 (Homo sapiens, UniProt P31274 178-260, K195R).
Experiment [3] addresses T1, VENTX (Homo sapiens, UniProt O95231 78-163).
T1 sequence: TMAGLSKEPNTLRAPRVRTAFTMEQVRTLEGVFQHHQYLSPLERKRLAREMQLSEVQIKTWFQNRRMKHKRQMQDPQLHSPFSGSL

Experiment [4] addresses HOXA7 (Homo sapiens, UniProt P31268 116-202).
Experiment [5] has as its target HOXC10 (Homo sapiens, UniProt Q9NYD6 254-340).
Experiment [6] has as its target T2, PAX4 (Homo sapiens, UniProt O43316 9-242).
T2 sequence: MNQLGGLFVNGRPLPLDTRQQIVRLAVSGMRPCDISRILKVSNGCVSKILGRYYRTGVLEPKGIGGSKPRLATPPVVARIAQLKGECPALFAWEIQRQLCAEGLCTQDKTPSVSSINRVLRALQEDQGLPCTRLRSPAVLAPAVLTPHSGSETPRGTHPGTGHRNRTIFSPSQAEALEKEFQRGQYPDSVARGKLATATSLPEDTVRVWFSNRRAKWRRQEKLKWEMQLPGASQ

Experiment [7] addresses HOXB6 (Homo sapiens, UniProt P17509 132-218, K202E).
The target in experiment [8] is HOXB9 (Homo sapiens, UniProt P17482 171-250).
Sequence of HOXB9 (Homo sapiens, UniProt P17482 171-250) (P17482 171-250): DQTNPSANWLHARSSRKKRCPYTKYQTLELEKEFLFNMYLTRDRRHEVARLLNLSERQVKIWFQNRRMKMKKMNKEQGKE
Experiment [9] addresses HOXC9 (Homo sapiens, UniProt P31274 178-260).
Experiment [10] addresses HOXC9 (Homo sapiens, UniProt P31274 178-260, R193K).
The target in experiment [11] is HOXA2 (Homo sapiens, UniProt O43364 129-215, R185K).
Sequence of HOXA2 (Homo sapiens, UniProt O43364 129-215, R185K) (O43364 129-215 R185K): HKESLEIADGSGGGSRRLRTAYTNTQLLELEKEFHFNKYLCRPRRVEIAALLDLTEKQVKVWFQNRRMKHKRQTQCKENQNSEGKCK
Experiment [12] has as its target HOXC10 (Homo sapiens, UniProt Q9NYD6 254-340, K271E).
Experiment [13] concerns the target VAX1 (Homo sapiens, UniProt Q5SQQ9 86-172).
The target in experiment [14] is HOXB9 (Homo sapiens, UniProt P17482 171-250, R186Q).
Sequence of HOXB9 (Homo sapiens, UniProt P17482 171-250, R186Q) (P17482 171-250 R186Q): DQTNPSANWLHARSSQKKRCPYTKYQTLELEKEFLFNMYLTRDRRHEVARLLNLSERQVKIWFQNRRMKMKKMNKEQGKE
Experiment [15] addresses HOXC9 (Homo sapiens, UniProt P31274 178-260, R222W).
Experiment [16] has as its target T3, PAX4 (Homo sapiens, UniProt O43316 9-242, R227W).
T3 sequence: T2 sequence with R219W

The target of experiment [17] is HOXA2 (Homo sapiens, UniProt O43364 129-215, Y150S).
Sequence of HOXA2 (Homo sapiens, UniProt O43364 129-215, Y150S) (O43364 129-215 Y150S): as the sequence (O43364 129-215 R185K) above, with Y22S, K57R counted along it
The target of experiment [18] is HOXA7 (Homo sapiens, UniProt P31268 116-202, W177C).
Sequence of HOXA7 (Homo sapiens, UniProt P31268 116-202, W177C) (P31268 116-202 W177C): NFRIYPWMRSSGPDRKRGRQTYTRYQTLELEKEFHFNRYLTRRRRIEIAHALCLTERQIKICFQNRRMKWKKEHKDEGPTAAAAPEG
Experiment [19] concerns the target HOXA2 (Homo sapiens, UniProt O43364 129-215).
The target of experiment [20] is HOXB6 (Homo sapiens, UniProt P17509 132-218).
Sequence of HOXB6 (Homo sapiens, UniProt P17509 132-218) (P17509 132-218): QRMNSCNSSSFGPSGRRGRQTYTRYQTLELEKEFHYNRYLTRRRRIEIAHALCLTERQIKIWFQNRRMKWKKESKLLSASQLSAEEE

Numbering of substitutions follows the chain as printed.

Sequence of HOXC10 (Homo sapiens, UniProt Q9NYD6 254-340) (Q9NYD6 254-340): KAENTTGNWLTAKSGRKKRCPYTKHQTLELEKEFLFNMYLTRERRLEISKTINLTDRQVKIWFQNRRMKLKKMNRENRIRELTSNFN
Sequence of HOXB9 (Homo sapiens, UniProt P17482 171-250, T197M) (P17482 171-250 T197M): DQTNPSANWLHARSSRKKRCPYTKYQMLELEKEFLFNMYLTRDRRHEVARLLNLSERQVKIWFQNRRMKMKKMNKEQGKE
Sequence of HOXA2 (Homo sapiens, UniProt O43364 129-215) (O43364 129-215): as the sequence (O43364 129-215 R185K) above, with K57R counted along it
Sequence of HOXC9 (Homo sapiens, UniProt P31274 178-260, K195R) (P31274 178-260 K195R): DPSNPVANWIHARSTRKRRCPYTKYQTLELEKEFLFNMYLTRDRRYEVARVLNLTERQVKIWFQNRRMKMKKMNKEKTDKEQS
Sequence of HOXC9 (Homo sapiens, UniProt P31274 178-260) (P31274 178-260): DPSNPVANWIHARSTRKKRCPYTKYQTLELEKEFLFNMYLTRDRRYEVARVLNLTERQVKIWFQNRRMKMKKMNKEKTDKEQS
Sequence of HOXA7 (Homo sapiens, UniProt P31268 116-202) (P31268 116-202): as the sequence (P31268 116-202 W177C) above, with C62W counted along it
Sequence of VAX1 (Q5SQQ9 86-172): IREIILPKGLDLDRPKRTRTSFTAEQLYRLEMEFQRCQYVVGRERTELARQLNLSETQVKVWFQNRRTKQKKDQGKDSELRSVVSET
Sequence of HOXC9 (Homo sapiens, UniProt P31274 178-260, R193K) (P31274 178-260 R193K): as the sequence (P31274 178-260) above, with R16K counted along it
Sequence of HOXC9 (Homo sapiens, UniProt P31274 178-260, R222W) (P31274 178-260 R222W): as the sequence (P31274 178-260) above, with R45W counted along it
Sequence of HOXC10 (Homo sapiens, UniProt Q9NYD6 254-340, K271E) (Q9NYD6 254-340 K271E): as the sequence (Q9NYD6 254-340) above, with K18E counted along it
Sequence of HOXB6 (Homo sapiens, UniProt P17509 132-218, K202E) (P17509 132-218 K202E): as the sequence (P17509 132-218) above, with K71E counted along it

Turning to CTTAATTA, the binding signal in experiment [1] is 10.2 upbm affinity estimate (log intensity, higher = more binding, comparable within an allelic series); in experiment [2], 12.7 upbm affinity estimate (log intensity, higher = more binding, comparable within an allelic series); in [3], 12.9 upbm affinity estimate (log intensity, higher = more binding, comparable within an allelic series); in experiment [4], 12.1 upbm affinity estimate (log intensity, higher = more binding, comparable within an allelic series); in [5], 12.2 upbm affinity estimate (log intensity, higher = more binding, comparable within an allelic series); in experiment [6], 12.7 upbm affinity estimate (log intensity, higher = more binding, comparable within an allelic series). Moreover, the binding signal in [7] is 10.3 upbm affinity estimate (log intensity, higher = more binding, comparable within an allelic series); in experiment [8], 11.8 upbm affinity estimate (log intensity, higher = more binding, comparable within an allelic series); in experiment [9] it was 12.6 upbm affinity estimate (log intensity, higher = more binding, comparable within an allelic series); in experiment [10] it was 12.6 upbm affinity estimate (log intensity, higher = more binding, comparable within an allelic series); in [11], 13.8 upbm affinity estimate (log intensity, higher = more binding, comparable within an allelic series); in experiment [12], 12.2 upbm affinity estimate (log intensity, higher = more binding, comparable within an allelic series). In addition, the binding signal in experiment [13] was 13.8 upbm affinity estimate (log intensity, higher = more binding, comparable within an allelic series); in experiment [14], 11.5 upbm affinity estimate (log intensity, higher = more binding, comparable within an allelic series); in experiment [15] it was 11.1 upbm affinity estimate (log intensity, higher = more binding, comparable within an allelic series); in [16], 11.3 upbm affinity estimate (log intensity, higher = more binding, comparable within an allelic series); in [17], 11 upbm affinity estimate (log intensity, higher = more binding, comparable within an allelic series); in experiment [18], 8.96 upbm affinity estimate (log intensity, higher = more binding, comparable within an allelic series). The binding signal was 13.1 upbm affinity estimate (log intensity, higher = more binding, comparable within an allelic series) in experiment [19] and 12.5 upbm affinity estimate (log intensity, higher = more binding, comparable within an allelic series) in experiment [20].

For ATAATTAT, the binding signal is 10.4 upbm affinity estimate (log intensity, higher = more binding, comparable within an allelic series) in experiment [1]; 12.9 upbm affinity estimate (log intensity, higher = more binding, comparable within an allelic series) in [2]; 12.3 upbm affinity estimate (log intensity, higher = more binding, comparable within an allelic series) in experiment [3]; 12 upbm affinity estimate (log intensity, higher = more binding, comparable within an allelic series) in experiment [4]; 12.3 upbm affinity estimate (log intensity, higher = more binding, comparable within an allelic series) in experiment [5]; 12.4 upbm affinity estimate (log intensity, higher = more binding, comparable within an allelic series) in experiment [6]. Besides, the binding signal in experiment [7] was 10.3 upbm affinity estimate (log intensity, higher = more binding, comparable within an allelic series); in experiment [8], 12 upbm affinity estimate (log intensity, higher = more binding, comparable within an allelic series); in experiment [9], 12.9 upbm affinity estimate (log intensity, higher = more binding, comparable within an allelic series); in [10], 12.8 upbm affinity estimate (log intensity, higher = more binding, comparable within an allelic series); in [11], 13.8 upbm affinity estimate (log intensity, higher = more binding, comparable within an allelic series); in experiment [12], 12.1 upbm affinity estimate (log intensity, higher = more binding, comparable within an allelic series). Also, the binding signal in experiment [13] was 13.2 upbm affinity estimate (log intensity, higher = more binding, comparable within an allelic series); in [14], 11.7 upbm affinity estimate (log intensity, higher = more binding, comparable within an allelic series); in [15], 11.2 upbm affinity estimate (log intensity, higher = more binding, comparable within an allelic series); in [16], 11.3 upbm affinity estimate (log intensity, higher = more binding, comparable within an allelic series); in experiment [17] it was 10.9 upbm affinity estimate (log intensity, higher = more binding, comparable within an allelic series); in experiment [18], 9.06 upbm affinity estimate (log intensity, higher = more binding, comparable within an allelic series). Also, the binding signal in [19] is 13.1 upbm affinity estimate (log intensity, higher = more binding, comparable within an allelic series); in [20], 12.4 upbm affinity estimate (log intensity, higher = more binding, comparable within an allelic series).

Regarding ATTAATTG, the binding signal in experiment [1] was 10.3 upbm affinity estimate (log intensity, higher = more binding, comparable within an allelic series); in [2] it was 12.8 upbm affinity estimate (log intensity, higher = more binding, comparable within an allelic series); in experiment [3] it was 12.8 upbm affinity estimate (log intensity, higher = more binding, comparable within an allelic series); in experiment [4] it was 12 upbm affinity estimate (log intensity, higher = more binding, comparable within an allelic series); in [5], 12.2 upbm affinity estimate (log intensity, higher = more binding, comparable within an allelic series); in [6], 12.4 upbm affinity estimate (log intensity, higher = more binding, comparable within an allelic series). For the same sequence, the binding signal in experiment [7] was 10.1 upbm affinity estimate (log intensity, higher = more binding, comparable within an allelic series); in experiment [8], 12.2 upbm affinity estimate (log intensity, higher = more binding, comparable within an allelic series); in experiment [9], 12.9 upbm affinity estimate (log intensity, higher = more binding, comparable within an allelic series); in [10], 12.7 upbm affinity estimate (log intensity, higher = more binding, comparable within an allelic series); in experiment [11], 13.5 upbm affinity estimate (log intensity, higher = more binding, comparable within an allelic series); in experiment [12] it was 12.2 upbm affinity estimate (log intensity, higher = more binding, comparable within an allelic series). For the same sequence, the binding signal in [13] was 13.2 upbm affinity estimate (log intensity, higher = more binding, comparable within an allelic series); in [14] it was 11.8 upbm affinity estimate (log intensity, higher = more binding, comparable within an allelic series); in experiment [15], 11.2 upbm affinity estimate (log intensity, higher = more binding, comparable within an allelic series); in experiment [16] it was 11 upbm affinity estimate (log intensity, higher = more binding, comparable within an allelic series); in experiment [17], 11 upbm affinity estimate (log intensity, higher = more binding, comparable within an allelic series); in [18], 8.87 upbm affinity estimate (log intensity, higher = more binding, comparable within an allelic series). Further, the binding signal was 12.6 upbm affinity estimate (log intensity, higher = more binding, comparable within an allelic series) in experiment [19] and 12.3 upbm affinity estimate (log intensity, higher = more binding, comparable within an allelic series) in experiment [20].

The values above are taken from publication PMC11006913.
